Screening results (PubChem BioAssay)
Only a selection was taken, and hits are over-represented in it overall.
KDM5B inhibitor = KDM5B demethylase inhibition; Q9UGL1; KDM5B demethylase, FDH-coupled NADH fluorescence (FDH is formaldehyde dehydrogenase); Potency, µM (highest dose often 57.7 µM), actives largely listed as inhibitors; actives 2.6% (n = 220,000); active = well fitted inhibition curve with a large enough effect; also: nearly all actives have a fitted effect of over 70% in size
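Compound dilutions met 200 nM (final) KDM5BΔAP for 10 min at room temperature before substrate addition. The substrate mix held 12.5 µM H3K4me3 with cofactors 25 µM α-ketoglutarate and 50 µM Fe²⁺. NADH signal gain over 30 min defined activity.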
Each line names hits and unclear results; the compound was inactive in the other large screens.

COc1ccc(Cn2c(C)c(CNCc3cc(OC)c(OC)c(OC)c3)c(C(=O)O)c2C)cc1	none
O=c1c2c(nc3nc(NCc4c(Cl)cccc4Cl)[nH]n13)CCC2	none
O=C(/C=C/c1ccccc1)NNC(=S)NCc1ccccc1	none
Cc1cn2nc(C(=O)Nc3ccc(Cl)cc3C)cc2c(N(C)Cc2ccccc2)n1	none
Cc1cccc(-c2noc(-c3ccc(N4CCN(C)CC4)c([N+](=O)[O-])c3)n2)c1	none
O=C(NC1CCN(Cc2ccccc2)CC1)c1cccc2c1CCN2C(=O)c1ccccc1	none
COc1ccc2oc(=O)c(C(=O)NCc3ccc(C)cc3)cc2c1	none
Cc1ccc(-c2ccc3nnc(CNC(=O)c4ccc[nH]4)n3n2)cc1C	none
COCCn1c(SCC(=O)Nc2cc(C)c(Cl)cc2OC)nnc1-c1cccc(C)c1	none
O=C(NCCCN1CCCC1)c1ccncc1	none
CC(NCc1ccccc1C#N)c1ccccc1F (configuration not stated)	none
COc1ccccc1Nc1c(-c2ccc(O)cc2)nc2ncccn12	none
Cc1oc(-c2ccccc2)nc1CSc1nc2ccncc2[nH]1	none
CCOP(=O)(OCC)c1nc(-c2ccc([N+](=O)[O-])cc2)oc1NCc1ccc(F)cc1	none
CN(C)CCNC(=O)C(=O)Nc1cccc2ncccc12	none
CCOc1cc(C2C(C#N)=C(N)Oc3cc(O)ccc32)ccc1OCc1ccccc1 (configuration not stated)	none
S=C(NCc1ccccc1)NC1CCSc2ccc(Cl)cc21 (configuration not stated)	none
CCOc1ccc(/C=C2/NC(=O)NC2=O)cc1I	none
CC(=O)Nc1ccc2c(ccn2CCN2CCOCC2)c1	none
O=C(CCNc1c(-c2ccccc2)nc2cnccn12)N1CCCC1	KDM5B inhibitor 28µM
COc1ccc(CCc2nc3nccc(-c4ccc(OC)cc4F)n3n2)cc1	KDM5B inhibitor 22µM
C=CCNC(=O)c1ccccc1NC(=O)c1cccc(C#N)c1	none
COc1ccccc1CN1CCC(Cc2ccccc2)CC1	none
COc1ccc(Nc2cnc3ccc(-c4ccc(OC)c(OC)c4)nn23)cc1	none
O=C(NCc1ccc2c(c1)OCO2)C1CC(c2ccccc2)CN(C(=O)c2ccccc2F)C1 (configuration not stated)	none
CC(C)N(CCNC(=O)c1n[nH]c(=O)c2ccccc12)C(C)C	none
N#Cc1ccc(OCCOC(=O)c2c(F)cccc2F)cc1	none
Cc1cccc(C(=O)Nc2c(NC3CCCCC3)c3ccccc3oc2=O)c1	none
COCCOc1ncccc1-c1noc([C@@H]2CCCN2Cc2cccc(C#N)c2)n1	none
O=C(Cn1nc(-c2ccc(F)cc2)ccc1=O)NC1CCCc2c1[nH]c1ccccc21 (configuration not stated)	KDM5B inhibitor 14.1µM
CCCOc1ccc(CNC(=O)CS(=O)(=O)Cc2nc(-c3ccccc3C)oc2C)cc1	none
O=C(CCc1c[nH]c2ccccc12)Nc1cccc(Cl)c1	none
COC(=O)[C@@H]1Cc2nc[nH]c2CN1Cc1ccc(C(=O)O)cc1	KDM5B inhibitor 39.8µM
O=C([C@@H]1C[C@H](Oc2ccccc2)CN1C(=O)Cc1c[nH]c2ccccc12)N1CCOCC1	none
CCN(CC)CCCn1c(-c2ccc(COc3cc(C)ccc3Cl)cc2)n[nH]c1=S	none
CC(Sc1nc2cc(S(=O)(=O)N(C)C)ccc2o1)C(=O)NC12CC3CC(CC(C3)C1)C2 (configuration not stated)	none
COCCN1CCOc2nc(-c3ccc(C(=O)N(C)C)cc3)ncc2C1=O	none
Cc1ccc(-c2nc3cnccn3c2NCCC(=O)N(C)C)cc1	KDM5B inhibitor 28.2µM
COc1cc(CNC(=O)c2cc3cccc(OC)c3oc2=O)ccc1OC(F)F	none
Cn1c(=O)c2c(nc(SCc3cccc(F)c3)n2Cc2ccccc2)n(C)c1=O	none
Cc1ccc(-c2cc3c(=O)n(CCNC(=O)c4cnccn4)ccn3n2)cc1C	KDM5B inhibitor 22µM
Cc1noc(C)c1-c1cc2cc(CN3CCN(C)CC3)oc2c(NC2CCN(C)CC2)n1	none
O=C(CSc1nc2ccccc2c(=O)n1-c1ccccc1Cl)NCC1CCCO1 (configuration not stated)	none
O=C(OCC(=O)c1c[nH]c2ccccc12)c1cccs1	none
COc1ccc(-c2cc(C(=O)N3CCOCC3)c3c(C4CCNC4)nn(C)c3n2)cc1 (configuration not stated)	KDM5B inhibitor 79µM
Cc1cc2oc(=O)cc(CSc3nnc4ccccn34)c2cc1C	none
CCc1ccccc1NC(=O)c1cc2c(=O)[nH]c(C)cn2n1	none
Nc1cccn2nc(-c3ccccc3)nc12	KDM5B inhibitor 28µM
O=C(NCCc1cnc[nH]1)c1nc(-c2ccccc2)cc2[nH]ccc12	none
O=C(CC1CCCCC1)N1CCC2(CC1)CC(N1CCN(c3ccccn3)CC1)CCO2 (configuration not stated)	none
COCCCNc1oc(-c2ccc(S(=O)(=O)N3CCCCCC3)cc2)nc1C#N	none
CC(C)C(=O)N1CCN(c2nc3c([nH]2)c(=O)n(C)c(=O)n3C)CC1	none
O=C(O)CCC(=O)N[C@H]1CCN2C(=O)c3cc(-c4ccc5c(c4)OCO5)ccc3NC(=O)[C@H]12	none
O=C(CCc1cn2ccccc2n1)N[C@H]1[C@@H]2CCO[C@@H]2[C@@H]1C1CCCC1	KDM5B inhibitor 28µM
COc1ccccc1-c1cnc(Nc2cccnc2)c2c1CCO2	none
Cc1ccc(-c2nc3c4c(-c5ccccc5)c(-c5ccccc5)oc4ncn3n2)cc1	none
CC(=O)Nc1cccc(-c2cnc3n[nH]c(-c4ccc(F)cc4C)c3n2)c1	KDM5B inhibitor 35µM
CCn1c2c(c(=O)[nH]c1=O)C(c1ccc(C)cc1)C1=C(COC1=O)N2 (configuration not stated)	none
Cc1noc(C)c1-c1cc(-c2cnn(C)c2)cn2cncc12	KDM5B inhibitor 40µM
O=C(O)CCc1conc1-c1ccc(F)cc1	none
CC(Oc1ccc(Cl)cc1Cl)C(=O)NCCc1cccs1 (configuration not stated)	none
CCc1ccc2oc(=O)cc(CN3CCN(C(=O)c4ccco4)CC3)c2c1	none
COc1cc(NC(=O)N[C@H]2CO[C@H]3[C@@H]2OC[C@@H]3Nc2nccc(-c3ccc(N(C)C)cc3)n2)cc(OC)c1	none
CC1CCc2c(sc(NC(=O)c3ccccc3OC(F)F)c2C(N)=O)C1 (configuration not stated)	none
Clc1ccc(-c2csc(NC3CC3)n2)cc1Cl	none
Cc1[nH]c2ccccc2c1C(=O)C(=O)Nc1ccc(C(C)C)cc1	none
Clc1cnccc1CN1CCNc2cc(-c3ccccc3)ncc2C1	none
CN(C)c1cccc(C(=O)NCC2CCN(c3cc(-c4ccc(Cl)cc4)[nH]n3)CC2)c1	KDM5B inhibitor 32µM
O=C1CC(c2noc(-c3ccc4c(c3)OCO4)n2)CN1c1ccc(Cl)cc1 (configuration not stated)	KDM5B inhibitor 28µM
COc1cc(/C=C(/C#N)C(=O)C(C)C)cc(Br)c1O	none
O=C(NCCCN1CCOCC1)c1ccc(N2CC3CC(C2)[C@H]2CCCC(=O)N2C3)nc1 (some centres not stated)	none
COc1cc(-c2cccs2)cc2c1OCCN(C(=O)c1ccncc1C)C2	none
C=CCSc1nc2c(c(=O)[nH]c(=O)n2C)n1CCOC	none
Cc1ccc(-c2nc(C(=O)NCc3ccccc3Cl)no2)cc1	none
O=C(Nc1cccc(-n2cccn2)c1)C1CCCN(Cc2cccc(F)c2F)C1 (configuration not stated)	none
Cc1c(Cl)cccc1NC(=S)NCCc1cccs1	none
COc1ccc(C(=O)N2CC(Oc3ccccc3-c3nc(-c4ccccc4)no3)C2)cc1	KDM5B inhibitor 25µM
Cc1ccc(-c2ccc3nnc(CNC(=O)C4CC4)n3n2)cc1	KDM5B inhibitor 14.1µM
CCCc1noc(-c2ccn3c(CNC(=O)C(C)Oc4ccccc4)nnc3c2)n1 (configuration not stated)	KDM5B inhibitor 25µM
CC(C)Cc1cc(C(=O)N2C[C@H](C3CC3)[C@@H](N)C2)n(C)n1	none
Cc1cc(C)cc(C(=O)NCCn2nc(-c3ccc(F)cc3)ccc2=O)c1	none
Cc1ccc(-c2noc(-c3nc(-c4cccnc4)no3)n2)cc1	none
